Assay results taken from PubChem BioAssay AID1159580 (chemical genetic matrix, 2015).
The campaign covered roughly 5,500 compounds. About 2,000 (36%) were called active. Inconclusive results (about 18%) are left out. Rule as the data show it: active = normalized growth mostly below about 0.91 (no sharp cut-off); inconclusive = no clear call, values can overlap the other calls; inactive = mostly above about 0.92. Some of the results follow.

Assay: chemical genetic growth profiling, strain panel (AID 1159580);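 also: tested at 20 µM; growth read once vehicle control cultures reached saturation at 30 °C; 1 = growth at the plate median or of vehicle wells; lower values mean less growth of the strain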
Conditions: growth OD

Measured: normalized growth

CC(CN(C)C)CN1c2ccccc2Sc2ccccc21 (configuration not stated)
inactive: S. cerevisiae deletion strains, locus YJR075W, strain HOC1, stronger effect = lower value 0.986 | S. cerevisiae deletion strains, locus YKL009W, strain mrt4, stronger effect = lower value 0.99 | S. cerevisiae deletion strains, locus YKL068W, stronger effect = lower value 0.981 | S. cerevisiae deletion strains, locus YKL085W, strain MDH1 (second series), stronger effect = lower value 1.01 | S. cerevisiae deletion strains, locus YKL085W, strain MDH1, stronger effect = lower value 1.01 | S. cerevisiae deletion strains, locus YKL160W, strain elf1, stronger effect = lower value 1.01 | S. cerevisiae deletion strains, locus YKL190W, strain CNB1, stronger effect = lower value 0.999 | S. cerevisiae deletion strains, locus YKR001C, strain vps1, stronger effect = lower value 0.991 | S. cerevisiae deletion strains, locus YKR026C, strain gcn3, stronger effect = lower value 1.02 | S. cerevisiae deletion strains, locus YKR091W, strain srl3, stronger effect = lower value 1.02 | S. cerevisiae deletion strains, locus YLL001W, strain dnm1, stronger effect = lower value 1.02 | S. cerevisiae deletion strains, locus YLL026W, stronger effect = lower value 1.02 | S. cerevisiae deletion strains, locus YLL041C, strain sdh2, stronger effect = lower value 1.01 | S. cerevisiae deletion strains, locus YLR027C, strain aat2, stronger effect = lower value 1.02 | S. cerevisiae deletion strains, locus YLR058C, strain SHM2, stronger effect = lower value 0.985 | S. cerevisiae deletion strains, locus YLR102C, strain apc9, stronger effect = lower value 0.993 | S. cerevisiae deletion strains, locus YLR113W, strain HOG1, stronger effect = lower value 0.988 | S. cerevisiae deletion strains, locus YLR221C, strain rsa3, stronger effect = lower value 1.02 | S. cerevisiae deletion strains, locus YLR258W, strain gsy2, stronger effect = lower value 1.02 | S. cerevisiae deletion strains, locus YLR262C, strain YPT6 (second series), stronger effect = lower value 1.1 | S. cerevisiae deletion strains, locus YLR268W, strain sec22, stronger effect = lower value 0.918 | S. cerevisiae deletion strains, locus YLR320W, strain mms22, stronger effect = lower value 1.01 | S. cerevisiae deletion strains, locus YLR330W, strain CHS5, stronger effect = lower value 0.999 | S. cerevisiae deletion strains, locus YLR342W, strain FKS1 (second series), stronger effect = lower value 0.888 | S. cerevisiae deletion strains, locus YLR342W, strain FKS1, stronger effect = lower value 1.03 | S. cerevisiae deletion strains, locus YLR357W, strain rsc2, stronger effect = lower value 1.04 | S. cerevisiae deletion strains, locus YLR370C, strain arc18, stronger effect = lower value 1.02 | S. cerevisiae deletion strains, locus YLR371W, strain rom2, stronger effect = lower value 0.994 | S. cerevisiae deletion strains, locus YLR384C, strain iki3, stronger effect = lower value 1.02 | S. cerevisiae deletion strains, locus YLR418C, strain cdc73, stronger effect = lower value 0.874 | S. cerevisiae deletion strains, locus YML016C, strain PPZ1, stronger effect = lower value 0.992 | S. cerevisiae deletion strains, locus YML032C, strain rad52, stronger effect = lower value 0.968 | S. cerevisiae deletion strains, locus YML120C, strain ndi1, stronger effect = lower value 0.998 | S. cerevisiae deletion strains, locus YML124C, strain tub3, stronger effect = lower value 0.995 | S. cerevisiae deletion strains, locus YMR058W, strain fet3, stronger effect = lower value 1.01 | S. cerevisiae deletion strains, locus YMR078C, strain ctf18, stronger effect = lower value 0.985 | S. cerevisiae deletion strains, locus YMR125W, strain sto1, stronger effect = lower value 1.02 | S. cerevisiae deletion strains, locus YMR129W, stronger effect = lower value 1.02 | S. cerevisiae deletion strains, locus YMR205C, strain PFK2, stronger effect = lower value 1.03 | S. cerevisiae deletion strains, locus YMR223W, strain ubp8, stronger effect = lower value 0.98 | S. cerevisiae deletion strains, locus YMR231W, strain pep5, stronger effect = lower value 1.03 | S. cerevisiae deletion strains, locus YMR263W, strain SAP30, stronger effect = lower value 0.978 | S. cerevisiae deletion strains, locus YMR307W, strain GAS1, stronger effect = lower value 1.03 | S. cerevisiae deletion strains, locus YNL067W, strain RPL9B, stronger effect = lower value 0.967 | S. cerevisiae deletion strains, locus YNL071W, strain lat1, stronger effect = lower value 1.02 | S. cerevisiae deletion strains, locus YNL128W, strain TEP1, stronger effect = lower value 0.988 | S. cerevisiae deletion strains, locus YNL153C, strain GIM3, stronger effect = lower value 0.953 | S. cerevisiae deletion strains, locus YNL183C, strain NPR1, stronger effect = lower value 0.948 | S. cerevisiae deletion strains, locus YNL209W, strain ssb2, stronger effect = lower value 1.02 | S. cerevisiae deletion strains, locus YNL233W, strain BNI4, stronger effect = lower value 0.969 | S. cerevisiae deletion strains, locus YNL248C, strain rpa49, stronger effect = lower value 1.02 | S. cerevisiae deletion strains, locus YNL250W, strain rad50, stronger effect = lower value 0.985 | S. cerevisiae deletion strains, locus YNL271C, strain bni1, stronger effect = lower value 0.992 | S. cerevisiae deletion strains, locus YNL298W, strain CLA4, stronger effect = lower value 0.991 | S. cerevisiae deletion strains, locus YNL307C, strain MCK1, stronger effect = lower value 0.974 | S. cerevisiae deletion strains, locus YNL322C, strain KRE1 (second series), stronger effect = lower value 1.04 | S. cerevisiae deletion strains, locus YNL322C, strain KRE1, stronger effect = lower value 0.998 | S. cerevisiae deletion strains, locus YNR049C, strain mso1, stronger effect = lower value 1.04 | S. cerevisiae deletion strains, locus YNR052C, strain pop2, stronger effect = lower value 0.974 | S. cerevisiae deletion strains, locus YOL006C, strain TOP1, stronger effect = lower value 0.922 | S. cerevisiae deletion strains, locus YOL012C, strain htz1 0.837 | S. cerevisiae deletion strains, locus YOL147C, strain pex11, stronger effect = lower value 0.996 | S. cerevisiae deletion strains, locus YOR001W, strain rrp6, stronger effect = lower value 1.01 | S. cerevisiae deletion strains, locus YOR061W, strain CKA2, stronger effect = lower value 0.996 | S. cerevisiae deletion strains, locus YOR069W, strain VPS5, stronger effect = lower value 0.984 | S. cerevisiae deletion strains, locus YOR070C, strain gyp1, stronger effect = lower value 1.02 | S. cerevisiae deletion strains, locus YOR080W, strain dia2, stronger effect = lower value 1.02 | S. cerevisiae deletion strains, locus YOR083W, strain WHI5, stronger effect = lower value 0.987 | S. cerevisiae deletion strains, locus YOR106W, strain vam3, stronger effect = lower value 1.05 | S. cerevisiae deletion strains, locus YOR136W, strain idh2, stronger effect = lower value 0.987 | S. cerevisiae deletion strains, locus YOR144C, strain elg1, stronger effect = lower value 0.993 | S. cerevisiae deletion strains, locus YOR184W, strain ser1, stronger effect = lower value 1.02 | S. cerevisiae deletion strains, locus YOR231W, strain MKK1, stronger effect = lower value 0.997 | S. cerevisiae deletion strains, locus YOR265W, strain rbl2, stronger effect = lower value 1.03 | S. cerevisiae deletion strains, locus YOR270C, strain vph1, stronger effect = lower value 1.08 | S. cerevisiae deletion strains, locus YOR290C, strain snf2, stronger effect = lower value 1.02 | S. cerevisiae deletion strains, locus YOR316C, strain cot1, stronger effect = lower value 0.992 | S. cerevisiae deletion strains, locus YPL051W, strain arl3, stronger effect = lower value 0.996 | S. cerevisiae deletion strains, locus YPL055C, strain LGE1, stronger effect = lower value 0.992 | S. cerevisiae deletion strains, locus YPL078C, strain atp4, stronger effect = lower value 1.01 | S. cerevisiae deletion strains, locus YPL106C, strain sse1, stronger effect = lower value 1.03 | S. cerevisiae deletion strains, locus YPL240C, strain hsp82, stronger effect = lower value 0.997 | S. cerevisiae deletion strains, locus YPL241C, strain CIN2, stronger effect = lower value 0.999 | S. cerevisiae deletion strains, locus YPL256C, strain CLN2, stronger effect = lower value 0.99 | S. cerevisiae deletion strains, locus YPR119W, strain clb2, stronger effect = lower value 0.997 | S. cerevisiae deletion strains, locus YPR141C, strain kar3, stronger effect = lower value 0.983 | S. cerevisiae deletion strains, locus YPR163C, strain tif3, stronger effect = lower value 0.966 | S. cerevisiae deletion strains, locus YPR167C, strain met16, stronger effect = lower value 0.99 | S. cerevisiae deletion strains, strain wtn01, stronger effect = lower value 0.968 | S. cerevisiae strains, strain wild type, stronger effect = lower value 0.992
active: S. cerevisiae deletion strains, locus YLR039C, strain RIC1, stronger effect = lower value 1.34 [resistant] | S. cerevisiae deletion strains, locus YLR262C, strain YPT6, stronger effect = lower value 1.44 [resistant]
